Source: PubChem
MbtI inh – inhibitors of Mycobacterium tuberculosis siderophore enzyme MbtI | inhibition, % (concentration not given with the values) | P9WFX0 | purified MbtI enzyme, fluorescence intensity read-out | actives 0.89% (n = 100,000); in the data active = inhibition mostly above about 56%, no sharp cut-off; inactive = mostly below about 77%
Target sequence (P9WFX0 whole entry, looked up): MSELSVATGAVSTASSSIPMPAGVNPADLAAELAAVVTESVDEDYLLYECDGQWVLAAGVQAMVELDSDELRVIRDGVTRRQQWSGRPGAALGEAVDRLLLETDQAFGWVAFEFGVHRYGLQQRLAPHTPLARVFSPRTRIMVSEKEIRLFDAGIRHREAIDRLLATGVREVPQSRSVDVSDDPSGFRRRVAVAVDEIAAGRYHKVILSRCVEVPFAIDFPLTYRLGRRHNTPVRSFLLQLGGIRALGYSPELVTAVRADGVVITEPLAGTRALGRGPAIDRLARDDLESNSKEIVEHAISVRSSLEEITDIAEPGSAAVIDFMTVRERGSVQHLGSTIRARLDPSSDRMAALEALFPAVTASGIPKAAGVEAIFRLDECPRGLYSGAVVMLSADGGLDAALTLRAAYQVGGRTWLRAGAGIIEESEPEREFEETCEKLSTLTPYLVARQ
Mtb MenB inh – inhibitors of Mycobacterium tuberculosis MenB enzyme; P9WNP5; inhibition, % (test concentration not listed); actives 0.43% (n = 100,000); MenB enzyme assay, absorbance read-out; in the data active = inhibition above about 21%, passing the limit was not always enough
AID504770 – growth inhibitors of E. coli YBA685 in a screen for V. cholerae RctB (chromosome II replication) inhibitors | E. coli YBA685 rctB-dependent plasmid, OD600 growth, 3 h; active compounds read low | z-score (no concentration beside the values) | actives 0.27% (n = 130,000) | AID 504770; in the data active = z-score below about -2, passing the limit was not always enough
Polio RdRp inh – inhibitors of poliovirus RNA polymerase binding and polymerization. P03300. poliovirus polymerase elongation, fluorescence polarization; active compounds read low. % elongation, % (compound at 16.7 µg/mL). actives 0.66% (n = 150,000); in the data active = % elongation below about 90%
* hit, by the source's call; · = no result shown. Sampled rows, rich in hits. Any-hit rate of the full collection: about 1.5%.

SMILES	MbtI inh	Mtb MenB inh	AID504770	Polio RdRp inh
O=c1n(CN2CCOCC2)c2ccccc2n1CN1CCOCC1	·	-3	-0.5	108
CSc1nnc(-n2cccc2)s1	·	·	-0.75	·
CCOc1ccc(/C=N/O)cc1	10	26*	0.6	104
CC(NC(=O)c1ccc(-c2ccccc2)cc1)C(=O)O (stereo not given)	3	29*	-1	103
COc1cc(SC)ccc1C(=O)N(C)C1CCN(C)CC1	2	-9	-0.15	-3.0*
Cc1cc(C)c2[nH]c(O)c(N=NC(=S)NCC3CCCO3)c2c1 (stereo not given)	-14	-20	0.05	97
Cc1c(C(=O)Nc2cccc(F)c2)sc2nc(-c3cc4ccccc4oc3=O)[nH]c(=O)c12	·	·	·	64*
c1ccc2c(NCNc3noc4ccccc34)noc2c1	0	-11	1.3	104
CCc1ccc(NC(=O)c2noc3ncnc(N4CCCC4)c23)cc1	-4	-25	0.3	102
C=CCn1c(CSCc2ccc(F)cc2)n[nH]c1=S	64*	-15	1.5	97
O=C(CCN1C(=O)c2ccccc2C1=O)OCc1ccco1	0	1	-0.5	90*
COc1ccccc1CN1CCN(C(CC(C)C)c2nnnn2Cc2ccc(F)cc2)CC1 (stereo not given)	-2	33*	-0.45	101
Cc1cc(C)nc(SCCN(C)C)n1	-5	·	2	·
COc1cc(-c2nnc(COC(=O)CSc3ccc4ccccc4c3)o2)cc(OC)c1OC	-16	-35	-0.45	99
O=C(Nc1sccc1C(=O)NC1CCCC1)c1ccc(Br)s1	-1	-1	-0.35	105
Cc1ccc(N2CCN(C(=O)Nc3cn(CC(C)C)c(=O)c4ccccc34)CC2)c(C)c1	·	·	·	68*
CCCNc1nc(Cl)nc(Cl)n1	-2	-56	0.55	101
NC(=S)N1CCCC1	-3	-16	0.15	97
Cc1cc(C)n(C(=O)C2CC(=O)N(c3ccccc3)C2)n1 (stereo not given)	-6	-8	0.35	103
CC(C)(C)C1CCc2onc(C(=O)Nc3sc4c(c3C(N)=O)CCCC4)c2C1 (stereo not given)	·	·	·	79*
COc1ccccc1NS(=O)(=O)c1cccc(C(=O)Nn2cnnc2)c1	-5	15	0.45	72*
c1ccc(-c2nnc(SCCN3CCOCC3)o2)cc1	-4	26*	-0.2	100
COC(=O)c1c(NC(=O)CCCOc2ccc(C)cc2)sc2c1CCCC2	·	·	·	95
CCN(CC)CCNc1nc2c(c(=O)n(C)c(=O)n2C)n1CCc1ccccc1	19	23*	2.2	103
COc1cc(NC(=O)C(F)(F)F)c(OC)cc1Br	-7	33*	-0.5	102
SMILES	MbtI inh	Mtb MenB inh	AID504770	Polio RdRp inh
CN(CCC(N)=O)Cc1ccccc1	-2	38*	-0.45	101
CN1/C(=C/c2cccc[n+]2C)C=Cc2ccccc21	3	-84	-0.8	87*
CC(C)Cn1c(=O)c2sccc2n2c(=S)sc(-c3ccccc3)c12	68*	-11	-1	95
O=c1[nH][nH]c(=S)n1C1CCCCC1	57*	4	0.2	102
COc1cc(Cl)c(C)cc1NC(=O)CNC(=O)C1CCCCC1	-7	-21	-0.75	104
O=C(Cn1c(=O)c(CNc2ccccc2)cc2cc3c(cc21)OCCO3)Nc1ccccc1Cl	·	·	·	51*
O=C1Nc2cc(C(=O)N3CCN(c4ccc(F)cc4)CC3)ccc2NC1CS(=O)(=O)Cc1ccc(F)cc1 (stereo not given)	-7	-6	0.15	109
CCCCCCCc1c(C#N)c(N)[nH]c(=S)c1C#N	97*	-52	0.35	69*
Cc1ccc(C(=O)NCC2CCCO2)cc1 (stereo not given)	5	8	0.7	102
Cc1ccc(Cl)cc1NC(=O)Cn1c(=O)c(CNc2ccccc2)cc2cc3c(cc21)OCCO3	·	·	·	102
COCCNC(=S)N1CCC(C(=O)c2ccc(F)cc2)CC1	-2	37*	0.25	103
O=C(Oc1ccc(O)cc1)C12CC3CC(CC(C3)C1)C2	97*	-52	0.65	97
CCCOc1ccccc1NC(=O)C1CC(=O)n2c(nnc2-c2ccc(OC)cc2)S1 (stereo not given)	86	-10	-0.35	99
N#Cc1cnc(SCCc2ccccc2)nc1N	48	33*	-0.1	105
COc1ccc(-c2noc(-c3ccc(NC4CCCC4)c([N+](=O)[O-])c3)n2)cc1OC	·	·	·	79*
CC(=O)Nc1ccccc1OC(=O)c1sc2ccccc2c1Cl	-2	·	-0.8	100
O=C(Cn1cc(SCc2ccc(C(F)(F)F)cc2)c2ccccc21)N1CCCCCC1	·	·	·	115
CCOC(=O)c1cn(CC)c2cc(N3CCCC3)c(F)cc2c1=O	-2	4	0	104
CC(C)(C)c1ccccc1N1C(=O)C=CC1=O	·	·	-1.6	·
